# Where “and” joins values, the source holds several entries; their conditions need not be identical. Equal entries are not always repeated. The whole screen tested about 5,500 compounds, of which about 2,000 (36%) were called active. Another 18% or so got no clear call; they are omitted. Some of the results follow. A number with no mark means an inactive call. Cut-off read from the data, not from the text of the source: active = normalized growth mostly below about 0.91 (no sharp cut-off); inconclusive = no clear call, values can overlap the other calls; inactive = mostly above about 0.92.
# Assay: chemical genetic growth profiling, strain panel (AID 1159580);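 note: tested at 20 µM; growth read once vehicle control cultures reached saturation at 30 °C; 1 = growth at the plate median or of vehicle wells; lower values mean less growth of the strain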
# Conditions: S. cerevisiae deletion strains, growth OD
smiles,measurement,setting,value
CC12CCC3C(=CCc4cc(O)ccc43)C1CCC2=O (stereo not given),normalized growth,"locus YAL021C, strain ccr4, active compounds read low",0.932
same,normalized growth,"locus YAL026C, strain drs2, active compounds read low",0.992
same,normalized growth,"locus YAL030W, strain snc1, active compounds read low",0.998
same,normalized growth,"locus YBL061C, strain skt5, active compounds read low",0.971
same,normalized growth,"locus YBR009C, strain hhf1, active compounds read low",0.972
same,normalized growth,"locus YBR021W, strain FUR4, active compounds read low",0.913
same,normalized growth,"locus YBR023C, strain chs3, active compounds read low",0.974
same,normalized growth,"locus YBR171W, strain sec66, active compounds read low",0.986
same,normalized growth,"locus YBR229C, strain ROT2, active compounds read low",0.989
same,normalized growth,"locus YBR231C, strain swc5, active compounds read low",0.978
same,normalized growth,"locus YBR279W, strain paf1, active compounds read low",0.964
same,normalized growth,"locus YCL011C, strain gbp2, active compounds read low",0.98
same,normalized growth,"locus YCL016C, strain dcc1, active compounds read low",0.99
same,normalized growth,"locus YCL029C, strain bik1, active compounds read low",0.995
same,normalized growth,"locus YCL061C, strain MRC1, active compounds read low",0.965
same,normalized growth,"locus YCL069W, strain vba3, active compounds read low",0.964
same,normalized growth,"locus YCR088W, strain abp1, active compounds read low",0.981
same,normalized growth,"locus YDL005C, strain med2, active compounds read low",0.959
same,normalized growth,"locus YDL035C, strain GPR1, active compounds read low",0.898
same,normalized growth,"locus YDL040C, strain nat1, active compounds read low",0.995
same,normalized growth,"locus YDL074C, strain BRE1, active compounds read low",0.882
same,normalized growth,"locus YDL101C, strain DUN1, active compounds read low",0.975
same,normalized growth,"locus YDL185W, strain tfp1, active compounds read low",1.01
same,normalized growth,"locus YDL192W, strain arf1, active compounds read low",0.956
same,normalized growth,"locus YDR001C, strain nth1, active compounds read low",0.976
same,normalized growth,"locus YDR069C, strain doa4, active compounds read low",0.966
same,normalized growth,"locus YDR101C, strain arx1, active compounds read low",1.01
same,normalized growth,"locus YDR137W, strain rgp1, active compounds read low",0.614 (active)
same,normalized growth,"locus YDR150W, strain NUM1, active compounds read low",0.991
same,normalized growth,"locus YDR159W, strain sac3, active compounds read low",0.978
same,normalized growth,"locus YDR162C, strain NBP2, active compounds read low",0.515 (active)
same,normalized growth,"locus YDR195W, strain ref2",1.12
same,normalized growth,"locus YDR297W, strain sur2, active compounds read low",0.983
same,normalized growth,"locus YDR318W, strain mcm21, active compounds read low",0.962
same,normalized growth,"locus YDR334W, strain swr1, active compounds read low",0.936
same,normalized growth,"locus YDR335W, strain msn5, active compounds read low",0.925
same,normalized growth,"locus YDR388W, active compounds read low",0.983
same,normalized growth,"locus YDR392W, strain spt3, active compounds read low",0.937
same,normalized growth,"locus YDR502C, strain sam2, active compounds read low",0.961
same,normalized growth,"locus YEL003W, strain gim4, active compounds read low",0.945
same,normalized growth,"locus YEL037C, strain rad23, active compounds read low",0.99
same,normalized growth,"locus YEL061C, strain CIN8 (second series), active compounds read low",0.957
same,normalized growth,"locus YEL061C, strain CIN8, active compounds read low",0.967
same,normalized growth,"locus YER015W, strain faa2, active compounds read low",0.938
same,normalized growth,"locus YER016W, strain bim1, active compounds read low",0.976
same,normalized growth,"locus YER110C, active compounds read low",0.993
same,normalized growth,"locus YER111C, strain swi4, active compounds read low",0.989
same,normalized growth,"locus YER155C, strain BEM2 (second series), active compounds read low",0.987
same,normalized growth,"locus YER155C, strain BEM2, active compounds read low",0.994
same,normalized growth,"locus YER167W, strain BCK2, active compounds read low",0.988
same,normalized growth,"locus YFR010W, strain ubp6, active compounds read low",0.964
same,normalized growth,"locus YGL078C, strain dbp3, active compounds read low",1
same,normalized growth,"locus YGL086W, strain mad1, active compounds read low",0.949
same,normalized growth,"locus YGL167C, strain pmr1, active compounds read low",0.96
same,normalized growth,"locus YGL173C, strain kem1, active compounds read low",0.959
same,normalized growth,"locus YGL227W, strain vid30, active compounds read low",0.989
same,normalized growth,"locus YGL240W, strain doc1, active compounds read low",0.946
same,normalized growth,"locus YGL248W, strain PDE1, active compounds read low",0.936
same,normalized growth,"locus YGL253W, strain hxk2, active compounds read low",0.961
same,normalized growth,"locus YGR078C, strain PAC10, active compounds read low",0.903
same,normalized growth,"locus YGR135W, strain pre9, active compounds read low",0.952
same,normalized growth,"locus YGR229C, strain SMI1, active compounds read low",0.964
same,normalized growth,"locus YGR252W, strain gcn5, active compounds read low",0.882
same,normalized growth,"locus YHR013C, strain ard1, active compounds read low",0.994
same,normalized growth,"locus YHR027C, strain rpn1, active compounds read low",0.976
same,normalized growth,"locus YHR030C, strain SLT2, active compounds read low",0.981 and 1.03
same,normalized growth,"locus YHR079C, strain IRE1 (second series), active compounds read low",1.01
same,normalized growth,"locus YHR079C, strain IRE1, active compounds read low",1.03
same,normalized growth,"locus YHR094C, strain hxt1, active compounds read low",1.01
same,normalized growth,"locus YHR129C, strain ARP1, active compounds read low",0.968
same,normalized growth,"locus YHR142W, strain chs7, active compounds read low",0.929
same,normalized growth,"locus YHR200W, strain rpn10, active compounds read low",1
same,normalized growth,"locus YIL066C, strain RNR3, active compounds read low",0.881
same,normalized growth,"locus YIL073C, strain SPO22, active compounds read low",0.897
same,normalized growth,"locus YIL125W, strain kgd1, active compounds read low",0.994
same,normalized growth,"locus YIR030C, strain dcg1, active compounds read low",0.993
same,normalized growth,"locus YJL092W, strain hpr5, active compounds read low",0.993
same,normalized growth,"locus YJL095W, strain BCK1 (second series), active compounds read low",0.982
same,normalized growth,"locus YJL095W, strain BCK1, active compounds read low",0.819 and 1.04
same,normalized growth,"locus YJL115W, strain asf1, active compounds read low",0.97
same,normalized growth,"locus YJL129C, strain trk1, active compounds read low",0.965
same,normalized growth,"locus YJL134W, strain LCB3, active compounds read low",0.988
same,normalized growth,"locus YJL154C, strain vps35, active compounds read low",0.983
same,normalized growth,"locus YJL164C, strain tpk1, active compounds read low",0.964
same,normalized growth,"locus YJL166W, strain qcr8, active compounds read low",0.952
same,normalized growth,"locus YJL168C, strain set2, active compounds read low",0.994
same,normalized growth,"locus YJL187C, strain SWE1 (second series), active compounds read low",0.928
same,normalized growth,"locus YJR043C, strain POL32, active compounds read low",0.933
same,normalized growth,"locus YJR066W, strain TOR1, active compounds read low",0.99
same,normalized growth,"locus YKL009W, strain mrt4, active compounds read low",0.948
same,normalized growth,"locus YKL068W, active compounds read low",0.995
same,normalized growth,"locus YKL085W, strain MDH1 (second series), active compounds read low",0.98
same,normalized growth,"locus YKL085W, strain MDH1, active compounds read low",0.98
same,normalized growth,"locus YKL160W, strain elf1, active compounds read low",0.942
same,normalized growth,"locus YKL190W, strain CNB1, active compounds read low",0.977
same,normalized growth,"locus YKR001C, strain vps1, active compounds read low",0.908
same,normalized growth,"locus YKR091W, strain srl3, active compounds read low",0.98
same,normalized growth,"locus YLL001W, strain dnm1, active compounds read low",0.94
same,normalized growth,"locus YLL026W, active compounds read low",0.988
same,normalized growth,"locus YLL041C, strain sdh2, active compounds read low",0.974
same,normalized growth,"locus YLR027C, strain aat2, active compounds read low",0.968
same,normalized growth,"locus YLR039C, strain RIC1, active compounds read low",0.397 (active)
same,normalized growth,"locus YLR058C, strain SHM2, active compounds read low",0.958
same,normalized growth,"locus YLR102C, strain apc9, active compounds read low",1.02
same,normalized growth,"locus YLR113W, strain HOG1, active compounds read low",1.07
same,normalized growth,"locus YLR221C, strain rsa3, active compounds read low",0.956
same,normalized growth,"locus YLR258W, strain gsy2, active compounds read low",0.968
same,normalized growth,"locus YLR262C, strain YPT6 (second series), active compounds read low",0.598 (active)
same,normalized growth,"locus YLR262C, strain YPT6, active compounds read low",0.377 (active)
same,normalized growth,"locus YLR268W, strain sec22, active compounds read low",0.973
same,normalized growth,"locus YLR320W, strain mms22, active compounds read low",0.94
same,normalized growth,"locus YLR330W, strain CHS5, active compounds read low",0.979
same,normalized growth,"locus YLR342W, strain FKS1 (second series), active compounds read low",0.76 (active)
same,normalized growth,"locus YLR342W, strain FKS1, active compounds read low",0.914
same,normalized growth,"locus YLR357W, strain rsc2, active compounds read low",1.02
same,normalized growth,"locus YLR370C, strain arc18, active compounds read low",0.98
same,normalized growth,"locus YLR371W, strain rom2, active compounds read low",0.986
same,normalized growth,"locus YLR384C, strain iki3, active compounds read low",0.96
same,normalized growth,"locus YLR418C, strain cdc73, active compounds read low",0.905
same,normalized growth,"locus YML016C, strain PPZ1, active compounds read low",0.973
same,normalized growth,"locus YML032C, strain rad52, active compounds read low",0.958
same,normalized growth,"locus YML120C, strain ndi1, active compounds read low",0.971
same,normalized growth,"locus YML124C, strain tub3, active compounds read low",0.995
same,normalized growth,"locus YMR058W, strain fet3, active compounds read low",0.959
same,normalized growth,"locus YMR078C, strain ctf18, active compounds read low",0.994
same,normalized growth,"locus YMR125W, strain sto1, active compounds read low",0.988
same,normalized growth,"locus YMR129W, active compounds read low",0.987
same,normalized growth,"locus YMR205C, strain PFK2, active compounds read low",0.945
same,normalized growth,"locus YMR223W, strain ubp8, active compounds read low",0.973
same,normalized growth,"locus YMR231W, strain pep5, active compounds read low",0.969
same,normalized growth,"locus YMR307W, strain GAS1, active compounds read low",0.763
same,normalized growth,"locus YNL067W, strain RPL9B, active compounds read low",0.935
same,normalized growth,"locus YNL071W, strain lat1, active compounds read low",0.978
same,normalized growth,"locus YNL128W, strain TEP1, active compounds read low",0.967
same,normalized growth,"locus YNL183C, strain NPR1, active compounds read low",0.986
same,normalized growth,"locus YNL209W, strain ssb2, active compounds read low",0.973
same,normalized growth,"locus YNL233W, strain BNI4, active compounds read low",0.936
same,normalized growth,"locus YNL248C, strain rpa49, active compounds read low",0.908
same,normalized growth,"locus YNL250W, strain rad50, active compounds read low",0.992
same,normalized growth,"locus YNL271C, strain bni1, active compounds read low",0.974
same,normalized growth,"locus YNL298W, strain CLA4, active compounds read low",0.963
same,normalized growth,"locus YNL307C, strain MCK1, active compounds read low",0.826 (active)
same,normalized growth,"locus YNL322C, strain KRE1 (second series), active compounds read low",0.984
same,normalized growth,"locus YNL322C, strain KRE1, active compounds read low",0.988
same,normalized growth,"locus YNR049C, strain mso1, active compounds read low",0.987
same,normalized growth,"locus YNR052C, strain pop2, active compounds read low",0.901 (active)
same,normalized growth,"locus YOL006C, strain TOP1, active compounds read low",0.618
same,normalized growth,"locus YOL012C, strain htz1",1.37
same,normalized growth,"locus YOL147C, strain pex11, active compounds read low",1
same,normalized growth,"locus YOR001W, strain rrp6, active compounds read low",0.955
same,normalized growth,"locus YOR061W, strain CKA2, active compounds read low",0.971
same,normalized growth,"locus YOR069W, strain VPS5, active compounds read low",0.978
same,normalized growth,"locus YOR070C, strain gyp1, active compounds read low",0.979
same,normalized growth,"locus YOR080W, strain dia2, active compounds read low",0.963
same,normalized growth,"locus YOR083W, strain WHI5, active compounds read low",0.934
same,normalized growth,"locus YOR106W, strain vam3, active compounds read low",0.902
same,normalized growth,"locus YOR136W, strain idh2, active compounds read low",1.01
same,normalized growth,"locus YOR144C, strain elg1, active compounds read low",0.993
same,normalized growth,"locus YOR184W, strain ser1, active compounds read low",0.81 (active)
same,normalized growth,"locus YOR231W, strain MKK1, active compounds read low",1.04
same,normalized growth,"locus YOR265W, strain rbl2, active compounds read low",0.977
same,normalized growth,"locus YOR270C, strain vph1, active compounds read low",0.852
same,normalized growth,"locus YOR290C, strain snf2, active compounds read low",0.961
same,normalized growth,"locus YOR316C, strain cot1, active compounds read low",0.987
same,normalized growth,"locus YPL051W, strain arl3, active compounds read low",0.916
same,normalized growth,"locus YPL055C, strain LGE1, active compounds read low",0.89
same,normalized growth,"locus YPL078C, strain atp4, active compounds read low",0.908
same,normalized growth,"locus YPL106C, strain sse1, active compounds read low",0.992
same,normalized growth,"locus YPL240C, strain hsp82, active compounds read low",0.986
same,normalized growth,"locus YPL256C, strain CLN2, active compounds read low",1.06
same,normalized growth,"locus YPR119W, strain clb2, active compounds read low",1
same,normalized growth,"locus YPR141C, strain kar3, active compounds read low",0.996
same,normalized growth,"locus YPR163C, strain tif3, active compounds read low",0.875 (active)
same,normalized growth,"locus YPR167C, strain met16, active compounds read low",0.975
same,normalized growth,"strain wtn01, active compounds read low",0.986

# Reference: PubChem BioAssay AID1159580 (chemical genetic matrix, 2015)
